In assay [1] the target is human Vitamin D Receptor (VDR), VDR (gene 7421) (UniProt P11473). Put plainly: ATG_VDR_TRANS: Attagene TRANS-FACTORIAL HepG2 Assay for human Vitamin D Receptor (VDR) (AID 2283022; active = hit-call score of the fitted dose curve at least 0.9, where 1 is the maximum). In a few lines:
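RT-PCR/capillary electrophoresis read-out of reporter mRNA induction in transiently transfected HepG2; 24 h dosing; chimeric NR-Gal4 (TRANS format); gain-of-signal fit against DMSO baseline.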

Assay [2] is described as follows: BSK_3C_SRB: Viability Assessment in the BioMAP Diversity Plus: 3C Assay (AID 2283023).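 Note: fitted both ways against DMSO so a hit may be signal rise or drop.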 The note with it: primary human endothelial cells (HUVEC). In a few lines: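 HUVEC, 24 h post-dose; 10% TCA fix, 0.1% SRB stain, A560 nm. Bidirectional curve fit vs DMSO negative control.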
Read-out in assay [3]: Matrix Metallopeptidase 1 (MMP1), MMP1 (gene 4312)
Put plainly: BSK_BE3C_MMP1: BioMAP Diversity Plus: BE3C Assay for Matrix Metallopeptidase 1 (MMP1) Biomarker Activity (AID 2283024). As to conditions: primary human bronchial epithelial cells; actives raise or lower the signal. In a few lines: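 Primary human bronchial epithelial cells were dosed with test chemicals, and MMP1 levels were measured by ELISA 24 h later. Data were fitted bidirectionally against DMSO as the negative control and activity baseline.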

Assay [4] is described as follows: BSK_3C_Vis: BioMAP Diversity Plus: 3C Assay for Morphology Visualization (AID 2283025).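 Note: fitted both ways so gain or loss versus DMSO counts.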 As to conditions: primary human endothelial cells (HUVEC). In a few lines:
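Human umbilical vein endothelial cells in the 3C system were imaged by light microscopy 24 h after chemical dosing to record cell morphology. Activity was fitted bidirectionally against DMSO as negative control and baseline; the endpoint serves as a background control.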

Read-out in assay [5]: Pselectin, SELP (gene 6403)
Briefly: BSK_4H_Pselectin: BioMAP Diversity Plus: 4H Assay for Pselectin Biomarker Activity (AID 2283026). As to conditions: primary human endothelial cells (HUVEC); actives raise or lower the signal. In a few lines: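 Primary human umbilical vein endothelial cells were exposed to test chemical for 24 h, then cell-surface P-selectin was quantified by ELISA. Activity was fitted bidirectionally against DMSO as negative control and baseline.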

The nature of assay [6]: BSK_BE3C_SRB: Viability Assessment in the BioMAP Diversity Plus: BE3C Assay (AID 2283028).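 For AC50: fitted both ways so AC50 may mark signal gain or loss versus DMSO.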 The note with it: primary human bronchial epithelial cells. In a few lines: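 Primary human bronchial epithelium; chemical dosing, 24 h; 10% TCA fix, 0.1% SRB stain, A560; bidirectional fit vs DMSO baseline.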
Read-out in assay [7]: Thrombomodulin, THBD (gene 7056)
Briefly: BSK_3C_Thrombomodulin: BioMAP Diversity Plus: 3C Assay for Thrombomodulin Biomarker Activity (AID 2283029). The note with it: primary human endothelial cells (HUVEC); actives raise or lower the signal. In a few lines:
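Primary human umbilical vein endothelial cells (3C system) were exposed to chemical for 24 h, then thrombomodulin levels were measured by ELISA. Activity was fitted bidirectionally against the DMSO negative control as baseline.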

Read-out in assay [8]: Urokinase-type plasminogen activator receptor (uPAR), PLAUR (gene 5329)
Put plainly: BSK_4H_uPAR: BioMAP Diversity Plus: 4H Assay for Urokinase-type plasminogen activator receptor (uPAR) Biomarker Activity (AID 2283030). As to conditions: primary human endothelial cells (HUVEC); actives raise or lower the signal. In a few lines: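 HUVEC, 24 h post-dose; uPAR by ELISA; bidirectional fit vs DMSO baseline.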

Read-out in assay [9]: Vascular endothelial growth factor receptor 2 (Homo sapiens) (UniProt P35968)
Put plainly: BSK_4H_VEGFRII: BioMAP Diversity Plus: 4H Assay for Vascular endothelial growth factor receptor 2 (VEGFR2) Biomarker Activity (AID 2283031).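 For AC50: cell-surface VEGFR2 protein level quantified by ELISA.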 As to conditions: primary human endothelial cells (HUVEC); actives raise or lower the signal. In a few lines: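 HUVEC (human primary), 4H system; 24 h post-dose; VEGFRII by ELISA; bidirectional curve fit vs DMSO baseline; gain or loss of signal scored.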

Assay [10] is described as follows: BSK_4H_SRB: Viability Assessment in the BioMAP Diversity Plus: 4H Assay (AID 2283027).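 For AC50: curves fitted both ways versus DMSO so AC50 may be loss or gain.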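 Note: cells exposed to compound for 24 h before staining.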 The note with it: primary human endothelial cells (HUVEC). In a few lines: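 Human umbilical vein endothelial cells, 24 h after chemical dosing; total protein measured by 0.1% sulforhodamine B staining after 10% TCA fixation, read at 560 nm. Bidirectional fitting against DMSO.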

Structures are written as SMILES. Inconclusive results are not listed. The source holds several records for some structures; these can differ, active in one and inactive in another. Active and inactive are the calls of the source. Rule for the calls, unless noted: active = hit-call score of the fitted dose curve at least 0.9, where 1 is the maximum; inactive = score below 0.9.

Sequence of human Vitamin D Receptor (VDR), VDR (gene 7421) (P11473 whole entry, looked up, the tested form may be a part): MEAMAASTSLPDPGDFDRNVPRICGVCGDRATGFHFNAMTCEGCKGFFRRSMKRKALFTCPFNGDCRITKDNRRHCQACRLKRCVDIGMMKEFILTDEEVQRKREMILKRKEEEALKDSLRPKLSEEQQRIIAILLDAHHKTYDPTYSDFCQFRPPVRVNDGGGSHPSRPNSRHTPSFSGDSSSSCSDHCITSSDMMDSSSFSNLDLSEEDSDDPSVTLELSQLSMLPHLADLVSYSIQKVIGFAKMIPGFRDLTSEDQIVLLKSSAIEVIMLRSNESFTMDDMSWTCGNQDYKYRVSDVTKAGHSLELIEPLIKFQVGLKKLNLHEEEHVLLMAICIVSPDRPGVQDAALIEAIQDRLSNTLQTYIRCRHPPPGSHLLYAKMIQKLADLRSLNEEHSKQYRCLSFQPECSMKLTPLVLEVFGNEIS

For the compound `CCCCCCCC(=O)O`, the call in [1], in [2], in [3], in assay [4], in [5] and in [6] was inactive. Further, the result in assay [7], in [8] and in [9] was inactive.
In general, AC50 refers to the concentration at which the activity in the assay is half-maximal. Regarding `CN1CCN(c2ccccc2/C=C2\SCCN(c3ccc(Cl)c(Cl)c3)C2=O)CC1`, the compound was classed as inactive in assay [1], in assay [7] and in [9]. The AC50 in assay [2] is 16.3 µM (active); in [3] it was 32 µM (active); in [4] it was 13.9 µM (active); in assay [5], 6.28 µM (active); in assay [6], 33.3 µM (active); in [8], 5.49 µM (active).
As to `CC(=O)CC(C)(C)O`, the result in assay [1], in [2], in assay [3], in assay [4], in assay [5] and in assay [10] was inactive. The result in assay [6], in assay [7], in [8] and in assay [9] was inactive.
On to `CC1=C(/C=C/C(C)=C/C=C/C(C)=C/C(=O)O)C(C)(C)CCC1`, for which the outcome in assay [1], in assay [2], in [4], in [6], in assay [7] and in assay [8] was inactive. Also, in [9], the outcome was inactive. Further, the values for the AC50 in assay [3] and in [5] were 0.854 µM (active) and 31.7 µM (active), respectively.
`OC1CCC(C2CCCCC2)CC1` (stereo unspecified): the call in assay [1], in assay [2], in [3], in [4], in [5] and in [10] was inactive. In addition, the outcome in assay [6], in assay [7], in assay [8] and in assay [9] was inactive.
On to `CCCCCCCCCCCCCCCS(=O)(=O)Oc1ccccc1`, for which the compound was classed as inactive in [1], in assay [2], in assay [3], in [4], in [5] and in [10]. The result in assay [6], in [7], in assay [8] and in [9] was inactive.
Turning to `CN1CCC[C@H]1c1cccnc1`, the compound was called inactive in assay [1], in assay [2], in assay [3], in assay [4], in assay [5] and in assay [10]. For the same compound, the outcome in assay [6], in assay [7], in assay [8] and in assay [9] was inactive.
For `CCCCCCCCCCCCc1ccccc1S(=O)(=O)O`, the call in [1], in assay [2], in [5], in assay [10], in assay [7] and in assay [8] was inactive. Besides, the outcome in assay [9] was inactive. The AC50 in assay [3] is 28.8 µM (active); in assay [4], 39 µM (active); in [6], 7.1 µM (active).
Regarding `COc1cc(CCC(=O)CC(=O)CCc2ccc(O)c(OC)c2)ccc1O`, in assay [1], the outcome was inactive.
Consider `C[C@@H]1C[C@H]2[C@@H]3CCC4=CC(=O)C=C[C@]4(C)[C@@]3(F)[C@@H](O)C[C@]2(C)[C@@]1(O)C(=O)COP(=O)(O)O`, for which the result in [1], in assay [2], in [3], in assay [4], in assay [5] and in [10] was inactive. In addition, the outcome in assay [6], in assay [7], in assay [8] and in [9] was inactive. Moreover, the AC50 in assay [3] was 0.1 µM (active).
With `Oc1cc2ccccc2c2ccccc12`, in [1], the result was inactive. The AC50 in assay [2] was 15.4 µM (active); in [3], 27.9 µM (active); in assay [4] it was 13.3 µM (active); in assay [5], 9.99 µM (active); in assay [6], 28.8 µM (active); in [7], 9.55 µM (active). For the same compound, the concentration at half-maximal activity (AC50) in assay [8] was 13.2 µM (active); in assay [9], 30.1 µM (active).
In the case of `CCCCCCCCCCCCN1CCCC1=O`, the call in assay [1], in [7] and in assay [9] was inactive. The AC50 is 33.6 µM (active) in assay [2]; 31.7 µM (active) in [3]; 37.3 µM (active) in assay [4]; 30 µM (active) in [5]; 33.4 µM (active) in assay [10]; 32.8 µM (active) in [6]. Further, the AC50 in assay [8] is 34.9 µM (active).
As to `CC(=O)NC1(c2cccc(F)c2)CCN(CC[C@@]2(c3ccc(Cl)c(Cl)c3)CN(c3ccccc3)C(=O)CO2)CC1`, the call in [1], in assay [3], in [6], in assay [7] and in assay [9] was inactive. Further, the half-maximal activity concentration (AC50) is 21.6 µM (active) in assay [2]; 12.7 µM (active) in assay [4]; 20.4 µM (active) in assay [5]; 20.3 µM (active) in assay [10]; 16.6 µM (active) in assay [8].
Take `CCCCC(CC)COC(=O)CCCCC(=O)OCc1ccccc1` (stereo unspecified): the outcome in [1], in [2], in assay [3], in assay [4], in assay [5] and in assay [10] was inactive. In addition, the outcome in assay [6], in [7], in [8] and in [9] was inactive.
Consider `c1ccc2cc3c(ccc4ccccc43)cc2c1`, for which the compound was called inactive in [1], in assay [2], in [5], in assay [6], in assay [7] and in [8]. In assay [9], the outcome was inactive. The AC50 was 1.42 µM (active) in assay [3] and 9.8 µM (active) in assay [4].
For the compound `c1ccc2c(c1)ccc1ccccc12`, the compound was classed as inactive in assay [1], in assay [2], in assay [3], in assay [4], in [5] and in assay [6]. Besides, the outcome in assay [7], in [8] and in assay [9] was inactive.

Source of the values: PubChem BioAssay (EPA / NIEHS).
